The source of these data is ChEMBL document CHEMBL4513216, “Probing the Open Global Health Chemical Diversity Library for Multistage-Active Starting Points for Next-Generation Antimalarials” (ACS Infect Dis, 2020).

In all, about 69,000 compounds went through this assay and about 8,600 (12%) showed an effect of 50% or more. Only a selection was taken, and strong results are over-represented in it overall.

The experiment concerns Plasmodium berghei. In words: Screen against P. berghei liver stage (PbLuc), transformed with Luciferase, at 10uM. The experiment is classed as functional, HepG2. As to conditions: tested at 10 uM.
As for `Cc1ncoc1C(=O)N1CCOC(CC2CCCCC2)C1` (configuration not stated), the INHIBITION turned out to be 24.7%.
As for `Clc1ccccc1C1CN(CCc2ccncc2)CCO1` (configuration not stated), the INHIBITION was 29.1%.
For `Cn1cccc1C1CCCN1Cc1noc(C(C)(C)C)n1` (configuration not stated) the value was -40.5%.
As for `COc1ccccc1CC(=O)NC(CC(=O)O)c1ccc(F)cc1` (configuration not stated), the figure is 32.3%; as for `Cc1cnn(Cc2ccc(NC(=O)N3CCCCC3CO)cc2)c1` (configuration not stated), -0.378%; as for `Cc1ccc2c(c1)SCC(=O)N2CC(=O)N1CCCC1c1cc(C)no1` (configuration not stated), -40.6%.
On to `c1cncc(C[C@@H]2CC[C@H](CN3CCCOCC3)O2)c1`, for which the INHIBITION is recorded as -13.1%.
With `O=C(NC[C@H]1OC[C@@H]2CCN(C3CCOCC3)C[C@@H]21)c1ccncc1`, the INHIBITION amounted to 36.2%.
As to `CC(O)CN1CCN(C(=O)c2cccn2Cc2ccccc2)CC1` (configuration not stated), the INHIBITION was found to be -0.113%.
As for `c1cc(C2CCN(C3CCCCC3)C2)n[nH]1` (configuration not stated), the figure is 18.535%; as for `Cc1nc(C(C)C)sc1C(=O)N1CCC(N2CCSCC2)CC1`, 1.86%; as for `Cn1c(C(N)=O)cc2c1CN(C(=O)C1CCCN(C3CCCC3)C1)CC2` (configuration not stated), 15.5%.
`Cc1nn(C)c2nc(N3CCC(C(O)c4ccccn4)CC3)sc12` (configuration not stated): the INHIBITION stood at 55.4%.
In the case of `Cc1ccc(C#N)c(N2CCC3(CCCN(C4CCOCC4)C3=O)C2)n1` (configuration not stated), the INHIBITION came to -20.8%.
For the compound `CC(C)n1c(=O)[nH]c2cn(-c3ccccc3)c(=O)n21`, the INHIBITION is on record as 6.32%.
As for `O=C(c1cccnc1O)N1CCN(Cc2ccccc2F)CC1`, the INHIBITION is 54.1%.
Take `Cc1ccc(C(=O)NC2CCN(Cc3noc(C(C)(C)C)n3)CC2)s1`: the INHIBITION is -42.8%.
For `O=C(C1CCCCC1)N1C[C@@H]2CCN(c3cnccn3)C[C@@H]2C1` the value was -15.9%.
For `CNc1ccc(CC2CCCN(Cc3c[nH]cn3)C2)nn1` (configuration not stated), the INHIBITION came to 36.9%.
With `Clc1cccc(Cl)c1CNCCOc1ccccn1`, the INHIBITION is 60%.
Regarding `CN(Cc1ccc(N(C)C)cc1)C(=O)CSc1ccc(Br)cc1`, the INHIBITION was found to be 79.1%.
For `O=C(C1CC(F)(F)C1)N1C[C@@H]2CN(Cc3ccoc3)CCO[C@@H]2C1` the value was -35.1%.
Consider `Cc1ccccc1C(=O)NCc1ccc(N2CCNC(=O)C2)cc1`, for which the INHIBITION is 15.1%.
Turning to `CCC(=O)c1ccc(OCC(=O)NC(C)Cc2cc(C)n[nH]2)cc1` (configuration not stated), the INHIBITION is 27.6%.
In the case of `CN(CCc1cnn(C)c1)C(=O)Cn1c(=O)[nH]c2ccccc21`, the INHIBITION is reported as 27%.
For the compound `Cc1cnc(CNS(=O)(=O)CCC2CCCO2)o1` (configuration not stated), the INHIBITION is recorded as 57.7%.
With `CCc1csc(C2CCCN(C(=O)COc3cc(C)on3)C2)n1` (configuration not stated), the INHIBITION was determined as 46.2%.
Take `O=C(CC1CCC1)N1CCCC(CO)(CC2CC2)C1` (configuration not stated): the INHIBITION was found to be 22.1%.
`O=C1CCCN1c1cccc(N2CCC(NCCc3cscn3)CC2)c1`: the INHIBITION was 14.3%.
In the case of `Cc1ncoc1C(=O)N1CCn2c(COc3cccnc3)cnc2C1C` (configuration not stated), the INHIBITION was 5.67%.
Regarding `O=C(c1cccc(F)c1)N1CC[C@@H]2CN(c3ncccn3)CCO[C@@H]2C1`, the INHIBITION is on record as 48.6%.
For `Cc1nn(C)c(N(C)C)c1CNC1CCc2cc(F)ccc21` (configuration not stated) the value was 27.4%.
As for `CSCCCN1C[C@H](NC(=O)c2ccc(C#N)nc2)[C@@H](C2CC2)C1`, the figure is 27.4%.
For `CC(C)c1csc(C2CCCN(C(=O)Cn3ccccc3=O)C2)n1` (configuration not stated) the value was 9.25%; for `CC(=O)N(C)CC(=O)Nc1cnc(-n2ccnc2C)nc1`, 95.9%; for `COCc1ncc(CN2CCC(Oc3ccccc3OC)CC2)cn1`, -20.6%.
Consider `Cc1oc(C(=O)O)cc1S(=O)(=O)Nc1ccc(Br)cc1Cl`, for which the INHIBITION is given as -18.8%.
As for `CCSc1ncc(CN2CCN(c3nc(C)ncc3C)CC2)cn1`, the figure is 56.6%; as for `CC1CN(CC(=O)N2CCCC2)CCN1c1ccc2nncn2n1` (configuration not stated), 7.67%.
Turning to `Cc1ccc2c(c1)CCC2NCc1c(C)nn(CCO)c1C` (configuration not stated), the INHIBITION is reported as -40.4%.
With `Cc1cc(O)nc(C2CN(CCC(F)(F)F)CCO2)n1` (configuration not stated), the INHIBITION is reported as -6.92%.
Consider `O=C1N[C@H]2OCCC[C@H]2[C@H](c2ccccc2)N1`, for which the INHIBITION is recorded as 52.2%.
As to `CN1CCCC(Cc2cc(N(C)C)ncn2)C1` (configuration not stated), the INHIBITION came out at 38.7%.
With `O=C1NC2(CCNCC2)CC1c1ccccc1` (configuration not stated), the INHIBITION is on record as 49.7%.
In the case of `CC(C)c1nc(CN(C)Cc2ccc(O)c(C(=O)O)c2)cs1`, the INHIBITION is -14.1%.
For `O=C(NCCn1cc(Cl)cn1)C1CCN(C(=O)C2CC2)CC1` the value was 2.55%.
For the compound `CC(NC1CCCC1)c1ccccc1-n1cccn1` (configuration not stated), the INHIBITION was -8.66%.
Turning to `CCN1C[C@@H]2C[C@H](C(=O)NCc3cccnc3)[C@H](C1)O2`, the INHIBITION worked out at 50%.
In the case of `CSCCc1c(-c2ccccc2)ncn1[C@H]1C[C@@H](C(=O)O)N(C)C1`, the INHIBITION stood at 19.5%.
Regarding `Cc1ccc(CN[C@@H]2COC[C@H]2c2ccc(F)cc2)cc1C`, the INHIBITION is listed as 49%.
For `Cn1ncc(N2CCC(CNC(=O)[C@@H](N)C3CCCCC3)CC2)cc1=O` the value was 8.53%.
For `CCN(CC(O)c1ccc(C)cc1)C(=O)NC(C)C` (configuration not stated), the INHIBITION was determined as 17.8%.
